aSyn 5UTR act: Activators via SNCA 5'UTR binding, MLPCN; alpha-synuclein 5'UTR reporter, activators screen; activity score, % (tested at 7.5 µM), hits read low; 300,000 compounds, 7.1% hits; in the data active means activity score below about -60%
Numbers stand for hits; i = inactive. A selection follows.

SMILES | aSyn 5UTR act
CC(=O)N(c1nnc(-c2ccc(C)cc2)s1)C1CCCC1 | -83
CC1=NNC(=O)/C1=C\c1cn(-c2ccccc2)nc1-c1ccc(Cl)cc1 | i
O=C1OC(c2ccccc2)=C/C1=C/N1CCCCC1 | -184.5
S=C(Nc1nc2c(s1)CCCC2)NC1CC1 | -92
COc1ccc2cc(C(=O)NCc3ccccc3)[nH]c2c1 | -66
CCOc1ccccc1C(=O)N1CCN(c2cccc(Cl)c2)CC1 | i
CCCOc1ncnc2c1[nH]c1ccccc12 | -142
COc1cc(C)ccc1OCCCOc1ccccc1Cl | -207.3
COC(=O)C[C@](O)(CCCC(C)(C)O)C(=O)O[C@@H]1C(OC)=C[C@]23CCCN2CCc2cc4c(cc2[C@H]13)OCO4 | i
O=C(N/N=C/c1c[nH]c2ccccc12)c1sc2ccccc2c1Cl | -69
COc1cnc(-c2ccccn2)nc1NC(C)C | i
CN=C1S/C(=C\c2ccc(O)c(OC)c2)C(=O)N1C | -110
Cc1cc(N2CCN(C(=O)c3ccco3)CC2)n2ncc(-c3ccccc3)c2n1 | -78.5
Cc1ccc(C(=O)Nc2ccc(S(=O)(=O)NCc3ccco3)cc2)cc1 | -92
Cc1cccc(NC(=S)NC(=O)c2ccco2)c1C | -94
COc1cccc(NC(=O)C(=O)N2CCOCC2)c1 | -173
CCS(=O)(=O)N1Cc2ccccc2CC1C(=O)Nc1nc2ccccc2[nH]1 (stereo unspecified) | -101
CN(C)c1ccc(-c2nc3cc(N)ccc3o2)cc1 | i
CN(C)CCCNc1c2ccccc2nc2ccccc12 | i
COc1ccccc1NC(=O)c1cnc(Nc2ccccc2OC)c2ccccc12 | i
Cc1ccc(OCC(=O)N/N=C\c2cn(Cc3ccccc3)c3ccccc23)cc1C | i
CCN(CC)C(=O)Cn1cc(C(=O)C(=O)Nc2ccc3c(c2)OCCO3)c2ccccc21 | -90.9
Cc1ccnc(SCC(=O)c2ccc(Br)cc2)c1C#N | -198
c1ccc2sc(NCC3CCCO3)nc2c1 (stereo unspecified) | -151
COC(=O)CSc1nc2cc(C)ccc2cc1C#N | -189
SMILES | aSyn 5UTR act
CCOc1ccc2nc(NC(=O)C34CC5CC(CC(NC(C)=O)(C5)C3)C4)sc2c1 | -131.9
Fc1ccc2c(c1)/C(=N/Nc1ccccn1)CCS2 | -72
COc1ccc(-c2cc(-c3ccc(Cl)cc3)n[nH]2)c(O)c1 | -202
Cc1cccc(NC(=O)Cc2noc3ccccc23)c1 | -82.3
Cn1cnc2c(N/N=C/c3cccs3)ncnc21 | -67
COc1ccc(Cc2nc3ccc(C(=O)N(C)CCn4ccnc4)cc3o2)cc1OC | -78
Cn1c(SCc2ccccc2Cl)nnc1-c1cnccn1 | -92
O=C(O)c1ccc(-c2nnc(-c3ccccc3)o2)cc1 | -78
Cc1occc1C(=O)N/N=C/c1ccc(OCc2ccccc2)cc1 | -137.7
COc1ccc2oc(=O)c(C(=O)Nc3cccc(C(C)=O)c3)cc2c1 | -82
Cc1cc(C)n(-c2nc3ccccc3c(=O)n2OCC(=O)OCc2ccccc2)n1 | i
O=[N+]([O-])c1cccnc1NCCc1ccccc1 | -159
Cc1ccc(NC(=O)C2=C(O)CCn3c2nc2ccccc23)cc1 | -131.1
Oc1ccc(-c2nccc(-c3ccc(F)cc3)n2)cc1 | -143.9
Cc1cccc(-c2noc(CN(C)C(=O)c3ccco3)n2)c1 | -65
CCn1c(SCC(=O)c2cc(C)n(CC3CCCO3)c2C)nc2ccccc21 (stereo unspecified) | -118.8
O=C(Nc1ccc(NC(=O)c2cccs2)cc1)c1ccco1 | -231.9
Cc1c(N)ccc(-n2nc3ccccc3n2)c1C | -65
Cc1ccc(N2C(=O)CC(SCC(=O)Nc3ccc(S(N)(=O)=O)cc3)C2=O)cc1 (stereo unspecified) | -76
CCCc1ccc(-c2ccc(F)c(N)c2)nc1 | i
O=C(c1cc(-c2ccccc2O)on1)N1CCOCC1 | -115
CC(=O)c1cccc(NC(=O)c2csc3c2CCCCC3)c1 | -66.8
CC(C)(C)c1csc(CS(=O)(=O)c2ccccn2)n1 | -63
O=C(CSc1cccs1)Nc1cccc2ccccc12 | -112.4
COc1ccc(-c2coc3cc(O)ccc3c2=O)cc1O | -89.6
SMILES | aSyn 5UTR act
Fc1ccc(N/N=C/c2ccc(N3CCOCC3)cc2)c(F)c1 | -207.5
Cn1c(NNC(=O)c2ccccc2F)cc(=O)n(C)c1=O | i
Cc1occc1C(=O)N/N=C/c1ccc2c(c1)OCO2 | -67
COc1cccc(C(=O)N/N=C(\C)c2ccc(NC(=O)Cc3ccccc3)cc2)c1OC | -88.2
N#C/C(=C\c1ccc(OCc2ccc(Br)cc2)cc1)C(=O)Nc1cccc(C(=O)O)c1 | -76.2
COc1ccc(CCC(=O)NCCS(=O)(=O)N2CCN(c3ccccc3OC)CC2)cc1 | -112
O=[N+]([O-])c1cc(-c2ccc(/C=N/c3nc4ccccn4c3-c3ccco3)o2)ccc1Cl | -74
COC(=O)C1C(=O)c2c([nH]c(C(=O)OCC3CCCO3)c2C)CC1C (stereo unspecified) | -112.9
CSc1nc(-c2ccccc2)cn1-c1ccc(NC(C)=O)cc1 | -105.6
O=C(Nc1ccc(N2CCN(C(=O)c3ccc(Cl)cc3)CC2)cc1)c1ccc([N+](=O)[O-])o1 | i
O=C(Nc1ccc(Cl)cc1Cl)NC1CCCC1 | -74.0
Cc1cccc(/C(N)=N/OC(=O)N2c3ccccc3Sc3ccccc32)c1 | -70
O=C(COc1ccccc1-c1ccccc1)N/N=C/c1cccc2ccccc12 | i
Cc1sc(NC(=O)c2ccccc2F)c(CN2CCCCC2C)c1C (stereo unspecified) | -296
CCCNC(=O)C(=O)Nc1ccc(N(C)C)cc1 | -126
CCCC(=O)Nc1nc(-c2ccccc2)ns1 | -152.2
COc1ccc2cc(C3OCCO3)c(Cl)nc2c1 | -108
C/C(=N\NC(=O)c1c(C)nc2ccccn12)c1ccc(O)cc1O | i
O=C(NNC(=S)Nc1ccc(F)cc1)c1ccccc1OC(F)F | -62.7
COc1cccc(OCc2cc(C(=O)N(C)CCOc3ccc(C)cc3)no2)c1 | -133
Cc1ccc(/C=N/Nc2ccc(Cl)nn2)cc1 | -151
COCC(C)Nc1ncnc2c1cnn2-c1ccc(Cl)cc1 (stereo unspecified) | -132
O=C(/C=C/c1cn(-c2ccccc2)nc1-c1cccnc1)c1ccco1 | -63.4
O=[N+]([O-])c1ccccc1/C=N/N1CCN(c2ccccn2)CC1 | -78.8
Cn1c(=O)c(C(=O)NCc2ccccc2)c(O)c2ccccc21 | -74
SMILES | aSyn 5UTR act
COc1ccc2c(c1OC)C(=O)N(c1ccc(F)cc1)C2 | -159
COc1ccc(NC(=O)/C=C/c2ccc3c(c2)OCO3)cc1 | -91
CCc1ccc(N(C(=O)c2csnn2)C(C(=O)NC(C)(C)C)c2ccccn2)cc1 (stereo unspecified) | -102
O=C(Nc1ccccc1)c1ccc2c(c1)OCCO2 | -87.3
CNS(=O)(=O)c1ccc(NC(=O)c2ccccn2)cc1 | -73
CCCc1cc(C(=O)N/N=C/c2cccn2C)cs1 | -71.8
Cc1occc1C(=O)NCCc1cccc(Cl)c1 | -82
COc1ccc(CNc2nc3ccccc3n2C)c(OC)c1 | -88
N#C/C(=C\Nc1ccccc1O)c1nc2ccccc2o1 | -111.8
O=C(Nc1nnc(Cc2ccccc2)s1)c1ccco1 | -95
O=C(CCCc1ccccc1)c1ccccc1 | -104.9
O=C(Nc1ccccc1)c1ccc(CSc2ncccn2)cc1 | -95
O=C(NCCSC1CCCCC1)c1ccccc1 | -67
CCC(C)(C)c1ccc2c(c1)C(=O)c1ccccc1C2=O | -71.5
Cc1cc(C(=O)COC(=O)c2ccc(Br)o2)c(C)n1Cc1ccco1 | -116

Compound activity from PubChem BioAssay.
